Assay outcomes from PubChem BioAssay.
Hits are enriched below; roughly 1.3% of the tested compounds scored in any of these assays.
PTHR1 ag: PTHR1 (human) receptor agonism; hit rate 0.075% among 410,000; HEK293 GP2 PTHR1 cells, GloSensor cAMP luminescence, 1 h; Q03431; Potency, µM (highest dose often 115 µM), most hits filed as activators; note: nearly all actives have a fitted effect of over 55% in size
Target sequence (Q03431 whole entry, looked up): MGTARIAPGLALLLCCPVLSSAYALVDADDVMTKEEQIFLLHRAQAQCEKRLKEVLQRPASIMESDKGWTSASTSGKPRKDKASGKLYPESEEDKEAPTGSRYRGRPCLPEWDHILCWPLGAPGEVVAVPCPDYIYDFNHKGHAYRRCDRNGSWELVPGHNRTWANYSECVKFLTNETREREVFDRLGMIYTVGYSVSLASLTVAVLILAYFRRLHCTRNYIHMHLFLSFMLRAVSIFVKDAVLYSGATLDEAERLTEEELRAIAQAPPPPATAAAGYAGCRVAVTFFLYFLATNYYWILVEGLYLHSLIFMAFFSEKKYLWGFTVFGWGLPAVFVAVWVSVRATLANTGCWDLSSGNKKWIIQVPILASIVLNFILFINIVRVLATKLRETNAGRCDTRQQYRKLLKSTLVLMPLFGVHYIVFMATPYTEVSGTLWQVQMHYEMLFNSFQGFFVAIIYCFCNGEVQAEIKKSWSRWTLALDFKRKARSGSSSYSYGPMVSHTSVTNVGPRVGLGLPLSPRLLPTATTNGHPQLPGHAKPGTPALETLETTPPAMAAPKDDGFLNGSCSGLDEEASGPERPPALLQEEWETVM
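HEK-293-derived GP2 cells expressing PTHR1 and a GloSensor cAMP reporter, 3,000/well, plated overnight, given luciferin plus IBMX (each 0.5 mM as added) for 1 h at 37 °C, then compound for 1 h at 37 °C. Luminescence was read after 15 min at room temperature.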
IL2 activator: activates IL-2 in a cell-based reporter assay; activation, % (series mostly up to about 46 µM); IL-2 activation reporter assay, cell-based qHTS; stimulated with anti-CD3/CD4/CD28 beads; in transgenic mouse T cells; hit rate 0.065% among 360,000; in the data active = activation above about 50%; inconclusive = mostly about 30% to 49%
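First, unstimulated transgenic mouse T cells were exposed to compound for 60 min. Next, anti-CD3/anti-CD4-coated beads with anti-CD28 were added. Finally, after 18 h at 37 degrees C, EGFP and DsRed were imaged.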
BCR signal inh: chronic active BCR signaling inhibition | hit rate 0.05% among 340,000 | Potency, µM (highest dose often 46.1 µM), usual class: inhibitors | ABC-DLBCL IkBa-CBG/CBR reporter, luminescence ratio, 4 h; active = well fitted inhibition curve with a large enough effect in the signal ratio, with a control signal flat, not every such curve was filed as active; inconclusive = small, poorly fitted or top-dose-only effect, or effect the other way, or a change in a side signal; the % refers to the signal ratio
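Concentration-response series (up to 46 uM) were applied to TMD8 dual-reporter cells for 4 h at 37C with doxycycline. Green/red ratio, after filter-overlap correction, defined %Activity; red signal alone was normalised to basal cells and zero luminescence.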
BRCA1 expr act: increases BRCA1 expression; MCF7-BRCA1-FFLuc reporter, luminescence, 48 h; response scale: scaled: vehicle 0%, 10 µM genistein 100%; Potency, µM (titrated, usually from 46.1 µM), usual class: activators; hit rate 1.1% among 380,000; AID 624202; note: nearly all actives have a fitted effect of over 80% in size
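Quantitative HTS in MCF7 cells stably reporting BRCA1 expression via firefly luciferase. Compound treatment lasts 48 h at 37 °C in phenol-red free MEM. Activation is expressed relative to genistein at 10 microM and DMSO.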
Mito fusion yeast: mitochondrial division inhibition or fusion activation. S. cerevisiae fusion-defective mutant growth rescue, CellTiterGlo 48 h. Potency, µM (top dose mostly 46.1 µM), usual class: activators. hit rate 0.23% among 320,000. AID 485298; note: nearly all actives have a fitted effect of over 45% in size
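Read-out: ATP-based luminescence (CellTiterGlo, 10 min ambient) reporting growth of fusion-defective ts yeast after 48 hours at 37C on glycerol/ethanol YPEG medium in the presence of compound.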
TCR activator: activators of T cell receptors; Potency, µM (highest dose often 9.22 µM), usual class: activators; AID 504894; primary human leukocytes, anti-CD3, IL-2 HTRF, 48 h; 330,000 tested, under 10 active
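TCR engagement came from a-CD3 beads alone, with compounds added to primary human leukocytes for 48 hr. Secreted IL-2 bridged europium cryptate- and d2-labelled anti-IL-2 antibodies, giving FRET emission at 665nm after 320nm excitation.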
Each line names hits and unclear results; the compound was inactive in the other large screens; ! = a repeat was not active. Unless noted, calls come from the whole dose curve; as a rule, active = well fitted curve in the direction sought with a large enough effect; inconclusive = small, poorly fitted or top-dose-only effect, or another doubt; inactive = no such curve, though single readings can be large; an effect the other way counts as inactive or inconclusive.

O=C(NCCCn1cccn1)c1cc(COc2ccccc2)on1	BRCA1 expr act 11µM (no result: BCR signal inh, Mito fusion yeast, TCR activator)
COc1ccc(-c2c(C)nn(-c3ccccc3)c2N)cc1	BCR signal inh inconclusive, BRCA1 expr act 11µM
Cc1ccc(C2CC(=O)Nc3c2ccc2ccccc32)cc1[N+](=O)[O-] (stereo not drawn)	BCR signal inh inconclusive, Mito fusion yeast 22µM
Cc1ccc(-c2nn(-c3ccccc3)cc2CO)cc1	BCR signal inh inconclusive, BRCA1 expr act 7.9µM
Cc1ccc(NC(=O)c2ccc(OC(=O)C(C)Oc3ccc(Cl)cc3C)cc2)cc1 (stereo not drawn)	BRCA1 expr act 5µM
CC(=O)N1c2ccc(S(=O)(=O)N3CCCC(C(=O)N4CCCCC4)C3)cc2CC1C (stereo not drawn)	none
O=C(NCC1CC1)Nc1ccc(Cl)cc1	BCR signal inh inconclusive, BRCA1 expr act 10µM
Nc1[nH]nc2nc3ccccc3cc12	BCR signal inh inconclusive (no result: TCR activator)
COC(=O)c1cc(NC(=O)c2cccc([N+](=O)[O-])c2C)ccc1Cl	none
CC(=O)Nc1ccc(C(=O)OCc2ccccc2Br)cc1	none
Cc1occc1C(=O)N/N=C/c1ccc2c(c1)OCO2	BCR signal inh inconclusive
CCCn1nnc(NC(=O)c2cccnc2Cl)n1	BCR signal inh inconclusive
Cc1ccc(N(C(=O)Nc2ccccc2)C2=NCC(C)S2)cc1 (stereo not drawn)	none
Cc1cc(C)cc(NC(=O)Nc2ccc3c(c2)CCC3)c1	none
CN(C)c1ccc(C#Cc2ccc3cc(CCCO)oc(=O)c3c2)cc1	BCR signal inh inconclusive, BRCA1 expr act 3.2µM
CCCn1nnc(NC(=O)c2ccccc2Cl)n1	BCR signal inh inconclusive, BRCA1 expr act 11.2µM
Cc1oncc1C(=O)Nc1ccc(C(F)(F)F)cc1	BCR signal inh inconclusive, Mito fusion yeast 21µM!
Clc1cccc(CSc2nc3ccncc3[nH]2)c1	BRCA1 expr act 8.9µM
O=c1c2ccccc2[nH]c(=S)n1-c1cccc(S(=O)(=O)N2CCCC2)c1	none
CCN1C(Br)=CCc2ccccc21	none (no result: PTHR1 ag, IL2 activator, BCR signal inh, Mito fusion yeast, TCR activator)
CC(=O)Nc1ccc(/C=C/c2nc(-c3ccccc3O)n(-c3ccccc3)n2)cc1	none (no result: IL2 activator, BCR signal inh, BRCA1 expr act, Mito fusion yeast, TCR activator)
CCN(CC)c1ccc(/C=N/N2CCN(Cc3ccccc3)CC2)c(O)c1	none
Cc1cccc(N2CCN(C(=O)CCc3nnc4n(CC(C)C)c(=O)c5ccccc5n34)CC2)c1C	none (no result: IL2 activator, BCR signal inh, BRCA1 expr act, Mito fusion yeast, TCR activator)
CCOc1ccc2nc(SCC(=O)N(C)C)[nH]c2c1	BRCA1 expr act 10µM
CCCCCCOc1ccc(/C(N)=N/O)cc1	BRCA1 expr act 7.1µM
COCCNC(=O)CSc1nc2scc(-c3ccccc3)c2c(=O)[nH]1	BCR signal inh inconclusive
CC1CCC(NC(=O)C(=O)Nc2ccc3c(c2)OCO3)CC1 (stereo not drawn)	BCR signal inh inconclusive, BRCA1 expr act 2.8µM
CCn1nc(C(=O)OCC(=O)Nc2nc(-c3ccc(OC)cc3)cs2)c2ccccc2c1=O	BRCA1 expr act 6.3µM
Cc1ccc(OCc2cc(C(=O)N(C)CCc3ccccn3)no2)cc1C	BRCA1 expr act 8.9µM, Mito fusion yeast inconclusive
CCCc1cc(=O)oc2cc(C)cc(OCC(=O)NCCCN3CCOCC3)c12	none
Cc1occc1C(=O)Nc1ccc2c(c1)OCO2	BRCA1 expr act 3.2µM
Cc1ccc(-c2n[nH]c(=S)n2/N=C/c2c(C)[nH]n(-c3ccccc3)c2=O)cc1	BCR signal inh inconclusive
CN(C)c1ccc(C(I)C(I)c2ccnc3ccccc23)cc1 (stereo not drawn)	none (no result: PTHR1 ag, IL2 activator, BCR signal inh, Mito fusion yeast, TCR activator)
Cc1nc(NCCc2ccccc2)sc1C(=O)N(C)C	BRCA1 expr act inconclusive
COc1ccc(-c2nn(-c3ccccc3)cc2N)cc1	BRCA1 expr act 3.2µM
O=S(=O)(c1ccc2c(c1)OCO2)N1CCN(c2nnnn2-c2ccccc2)CC1	BCR signal inh inconclusive, Mito fusion yeast 5µM (no result: TCR activator)
O=C(Nc1cccc2cccnc12)OC(Cl)(Cl)Cl	none (no result: PTHR1 ag, IL2 activator, BCR signal inh, Mito fusion yeast, TCR activator)
Cc1oncc1C(=O)Nc1ccc2ccccc2c1	BCR signal inh inconclusive
CCOc1ccc(C=Nc2ccc(/C=C/c3ccnc4ccccc34)cc2)cc1OCC	none (no result: PTHR1 ag, IL2 activator, BCR signal inh, Mito fusion yeast, TCR activator)
C(=C\c1nc2ccccc2nc1/C=C/c1ccc2c(c1)OCO2)/c1ccc2c(c1)OCO2	none (no result: PTHR1 ag, IL2 activator, BCR signal inh, Mito fusion yeast, TCR activator)
